Laboratory results as given in PubChem BioAssay (Tox21).
Results filed as inconclusive are left out. Calls of active or inactive are those of the source. Unless noted, the call rests on the fitted dose curve.

How the values were obtained:
[1] = target: Gonadotropin-releasing hormone receptor (Homo sapiens) (UniProt P30968); experiment: Human gonadotropin-releasing hormone receptor (GnRHR) small molecule agonists, calcium flux assay in GnRHR-HEK293 cells (AID 1920063); further: nearly all actives have a fitted effect of over 35% in size
In short: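 Stable human GnRHR HEK293 line. 18 h plating, then calcium dye for 1 h at 37 C. Agonist-mode compound addition from DMSO stocks; fluorescence monitored 3 min.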

[2] = target: KiSS-1 receptor (Homo sapiens) (UniProt Q969F8); experiment: Human kisspeptin (KISS1R) small molecule agonists, calcium flux assay in KISS1R-HEK293 cells (AID 1920064; active means well fitted activation curve with a large enough effect in the repeat runs)
In short: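 After overnight (18 h) culture at 37 C/5% CO2, human KISS1R-HEK293 cells received calcium dye for 1 h, then test compound; emission at 540 nm (excitation 480 nm) was tracked for 3 min.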

[3] = G protein-coupled receptor (GPCR) small molecule agonists, calcium flux assay: HEK293 wild type cell line counter screen (AID 1920065)
In short: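 Following 18 h incubation at 37 C/5% CO2, plates got calcium dye for 1 h; compounds, ATP or DMSO were then pinned in and fluorescence followed kinetically (480/540 nm).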

[4] = p53 small molecule agonists, cell-based qHTS assay with human liver microsomes (AID 1963577)
In short: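 Fluorescence of the beta-lactamase reporter in p53RE-bla cells, detected with LiveBLAzer substrate (2 h, room temperature, dark), served as the read-out after 16 h compound exposure at 37 C with human liver microsomes and NADPH, each 0.5 mg/mL final.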

[5] = p53 small molecule agonists, cell-based qHTS assay with rat liver microsomes (AID 1963578)
In short: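 Cells carrying a p53 response element–beta-lactamase reporter were plated and rested 5 h, then dosed with compound in DMSO plus rat liver microsomes and NADPH, each at 0.5 mg/mL final. After 16 h at 37 C, LiveBLAzer substrate was added for 2 h.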

[6] = p53 small molecule agonists, cell-based qHTS assay with human liver microsomes: qHTS cell viability counter screen (AID 1963579); further: nearly all actives have a fitted effect of over 45% in size
In short: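 Cytotoxicity counter screen: p53RE-bla, 4,000 cells/well; 5 h settle, 37 C/5% CO2; cpd + HLM 0.5 mg/mL + NADPH 0.5 mg/mL (final); 16 h, 37 C; CellTiter-Glo, 30 min RT, luminescence.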

[7] = p53 small molecule agonists, cell-based qHTS assay with rat liver microsomes: qHTS cell viability counter screen (AID 1963580); further: nearly all actives have a fitted effect of over 45% in size
In short: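 Counter screen for cytotoxicity under metabolic activation: rat liver microsomes and NADPH, 0.5 mg/mL final each, added with compounds to p53RE-bla HCT-116 cells; 16 h at 37 C, then ATP luminescence read.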

[8] = p53 small molecule agonists, cell-based qHTS assay: qHTS cell viability counter screen (AID 1963581); further: nearly all actives have a fitted effect of over 45% in size
In short: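 qHTS counter screen: 16 h compound exposure at 37 C of p53RE-bla HCT-116 cells (4,000 per well, seeded 5 h prior), cell viability by ATP luminescence.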

[9] = target: Beta-2 adrenergic receptor (Homo sapiens) (UniProt P07550); experiment: Adrenergic beta2 receptor (ADRB2) small molecule antagonists, cell-based qHTS assay (AID 1963592); further: series mostly up to about 92 µM; nearly all actives have a fitted effect of over 50% in size
In short: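 Assay format: CHO-ADRB2 cells, 18-20hr seeding at 37C/5% CO2, then compound plus 1nM isoproterenol agonist mix for 0.5hr RT. Homogeneous time-resolved fluorescence cAMP detection after 1hr, expressed as 665/615 nm ratio.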

[10] = target: Beta-2 adrenergic receptor (Homo sapiens) (UniProt P07550); experiment: Adrenergic beta2 receptor (ADRB2) small molecule agonists, cell-based qHTS assay (AID 1963593);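 further: CHO cells stably overexpressing human ADRB2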
In short: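 CHO cells stably over-expressing ADRB2 were plated overnight at 37C, then dosed with compounds plus a stimulation mix containing 100uM IBMX and 25uM Ro-20-1724 for 0.5hr at room temperature. cAMP was measured by HTRF competition, 1hr.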

[11] = target: D(2) dopamine receptor (Homo sapiens) (UniProt P14416); experiment: Dopamine D2 receptor (DRD2) small molecule agonists, cell-based qHTS assay (AID 1963594); further: nearly all actives have a fitted effect of over 35% in size
In short: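 HEK293 cells stably expressing DRD2 were cultured 24 h at 37 C, then given Ro20-1724 (0.1 mM final) and compounds for 10 min at room temperature. NKH477 (200nM) was then added for 30 min. cAMP was read by HTRF.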

[12] = Nuclear factor erythroid 2-related factor 2/antioxidant responsive element (Nrf2/ARE) small molecule agonists: luciferase reporter gene qHTS assay in human keratinocytes (AID 1919969); further: nearly all actives have a fitted effect of over 35% in size
[13] = cAMP Responsive Elements (CRE) small molecule agonists, cell-based qHTS assay (AID 1963590)
In short: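 Test agents in DMSO were incubated 3 h at 37 C/5% CO2 with CRE-bla HEK 293T cells seeded 18 h earlier; LiveBLAzer B/G FRET substrate was added and read after 2 h at room temperature.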

[14] = cAMP Responsive Elements (CRE) small molecule antagonists, cell-based qHTS assay (AID 1963591; active means well fitted inhibition curve with a large enough effect in the signal ratio in the repeat runs, not every such curve was filed as active; the % refers to the signal ratio)
In short: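 Reporter line CRE-bla HEK 293T in dialyzed-FBS DMEM; cells preincubated 18 h, treated 3 h with compound plus NKH477 (0.25 uM final); LiveBLAzer FRET, 2 h RT.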

[15] = target: D(2) dopamine receptor (Homo sapiens) (UniProt P14416); experiment: Dopamine D2 receptor (DRD2) small molecule antagonists, cell-based qHTS assay (AID 1963595; active means well fitted inhibition curve with a large enough effect in the signal ratio in the repeat runs, with a control signal flat; the % refers to the signal ratio)
In short: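 Human DRD2 antagonist qHTS measuring cAMP by HTRF. The cells are exposed to compound for 10 min, then to NKH477 (200 nM) and quinpirole (12 nM) for 30 min at RT, with Ro20-1724 (0.1 mM) present throughout.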

[16] = p53 small molecule agonists, cell-based qHTS assay (AID 1963582; active means well fitted activation curve with a large enough effect in the signal ratio in the repeat runs, not every such curve was filed as active; the % refers to the signal ratio)
In short: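 Measured: fluorescence from cleaved LiveBLAzer substrate. System: p53RE-bla cells, 16 h compound treatment at 37 C, 2 h substrate step at room temperature.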

[17] = target: 5-hydroxytryptamine receptor 2A (Homo sapiens) (UniProt P28223); experiment: 5-hydroxytryptamine receptor 2A (HTR2A) small molecule antagonists, cell-based qHTS assay (AID 1963586); further: nearly all actives have a fitted effect of over 45% in size
In short: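 CHO cells stably expressing human HTR2A were plated for 18 h at 37 C, then loaded with calcium dye for 1 h. Compounds were preincubated 5 min at room temperature before DOI (4 nM solution) was added. Kinetic fluorescence was read for 3 min.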

[18] = target: 5-hydroxytryptamine receptor 2A (Homo sapiens) (UniProt P28223); experiment: 5-hydroxytryptamine receptor 2A (HTR2A) small molecule agonists, cell-based qHTS assay (AID 1963587); further: nearly all actives have a fitted effect of over 30% in size
In short: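 HTR2A-CHO cells, plated 18 h at 37 C/5% CO2, dye-loaded 1 h at 37 C; compounds in DMSO added by pin tool (agonist mode). Intracellular calcium flux read as kinetic fluorescence on FDSS over 2 min at 1 s intervals.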

[19] = target: Muscarinic acetylcholine receptor M1 (Homo sapiens) (UniProt P11229); experiment: Cholinergic receptor muscarinic 1 (CHRM1) small molecule antagonists, cell-based qHTS assay (AID 1963588); further: nearly all actives have a fitted effect of over 40% in size
In short: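 Compounds were tested at 15 concentrations in three independent runs. Dye-loaded CHRM1-CHO cells were exposed 5 min at room temperature before stimulation by acetylcholine added at 50nM. Intracellular calcium was read kinetically on FDSS for 3 min.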

[20] = target: Muscarinic acetylcholine receptor M1 (Homo sapiens) (UniProt P11229); experiment: Cholinergic receptor muscarinic 1 (CHRM1) small molecule agonists, cell-based qHTS assay (AID 1963589); further: nearly all actives have a fitted effect of over 35% in size
In short: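 Kinetic fluorescence (1 s intervals) of calcium-sensitive dye in human M1 CHO cells after compound addition; cells pre-incubated 18 h at 37 C/5% CO2 and dye-loaded 1 h.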

Measured: Potency

Sequence of D(2) dopamine receptor (Homo sapiens) (P14416 whole entry, looked up): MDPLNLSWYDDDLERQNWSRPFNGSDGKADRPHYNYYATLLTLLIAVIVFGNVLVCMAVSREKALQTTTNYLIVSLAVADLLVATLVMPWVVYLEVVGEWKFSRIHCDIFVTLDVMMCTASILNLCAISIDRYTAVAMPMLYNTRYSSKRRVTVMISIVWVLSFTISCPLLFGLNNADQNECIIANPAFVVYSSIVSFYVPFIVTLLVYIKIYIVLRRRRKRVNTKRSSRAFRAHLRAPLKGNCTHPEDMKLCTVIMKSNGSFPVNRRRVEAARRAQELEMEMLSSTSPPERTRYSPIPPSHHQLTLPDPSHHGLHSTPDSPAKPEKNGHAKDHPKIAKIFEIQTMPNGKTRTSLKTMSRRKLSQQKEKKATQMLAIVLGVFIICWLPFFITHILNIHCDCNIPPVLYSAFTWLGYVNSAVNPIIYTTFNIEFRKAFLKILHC
Sequence of 5-hydroxytryptamine receptor 2A (Homo sapiens) (P28223 whole entry, looked up): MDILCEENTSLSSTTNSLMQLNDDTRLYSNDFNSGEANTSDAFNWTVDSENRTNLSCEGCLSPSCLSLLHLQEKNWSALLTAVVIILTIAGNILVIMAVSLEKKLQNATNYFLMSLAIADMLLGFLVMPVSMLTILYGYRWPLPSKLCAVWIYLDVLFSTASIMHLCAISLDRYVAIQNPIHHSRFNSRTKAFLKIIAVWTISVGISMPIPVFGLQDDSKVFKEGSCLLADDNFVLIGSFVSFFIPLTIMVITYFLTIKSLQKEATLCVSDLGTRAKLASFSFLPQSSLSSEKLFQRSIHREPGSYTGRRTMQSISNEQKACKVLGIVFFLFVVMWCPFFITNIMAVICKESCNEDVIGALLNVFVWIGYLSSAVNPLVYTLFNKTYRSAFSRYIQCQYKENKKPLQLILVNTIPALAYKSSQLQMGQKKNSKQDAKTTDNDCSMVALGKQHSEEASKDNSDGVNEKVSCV
Sequence of Beta-2 adrenergic receptor (Homo sapiens) (P07550 whole entry, looked up): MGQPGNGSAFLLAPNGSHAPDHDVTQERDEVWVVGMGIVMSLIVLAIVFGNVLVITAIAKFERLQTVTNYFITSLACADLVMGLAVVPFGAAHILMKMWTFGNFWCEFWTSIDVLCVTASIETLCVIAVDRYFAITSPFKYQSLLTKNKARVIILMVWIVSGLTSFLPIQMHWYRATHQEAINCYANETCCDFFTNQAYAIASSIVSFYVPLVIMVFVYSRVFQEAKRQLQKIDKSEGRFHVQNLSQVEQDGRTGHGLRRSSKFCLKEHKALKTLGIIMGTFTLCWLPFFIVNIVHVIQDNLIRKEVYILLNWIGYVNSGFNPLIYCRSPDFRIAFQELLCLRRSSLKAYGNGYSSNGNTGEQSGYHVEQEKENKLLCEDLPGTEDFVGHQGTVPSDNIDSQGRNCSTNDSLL
Sequence of KiSS-1 receptor (Homo sapiens) (Q969F8 whole entry, looked up): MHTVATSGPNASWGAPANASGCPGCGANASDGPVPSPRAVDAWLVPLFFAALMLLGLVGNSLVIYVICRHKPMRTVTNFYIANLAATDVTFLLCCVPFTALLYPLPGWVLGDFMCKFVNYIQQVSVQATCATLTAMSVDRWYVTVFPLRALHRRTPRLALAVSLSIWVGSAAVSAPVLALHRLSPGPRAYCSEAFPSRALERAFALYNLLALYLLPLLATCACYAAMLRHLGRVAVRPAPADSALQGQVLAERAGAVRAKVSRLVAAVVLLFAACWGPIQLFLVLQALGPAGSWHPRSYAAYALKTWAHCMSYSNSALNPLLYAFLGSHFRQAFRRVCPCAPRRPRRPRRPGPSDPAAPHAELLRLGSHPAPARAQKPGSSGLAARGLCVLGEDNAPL
Sequence of Gonadotropin-releasing hormone receptor (Homo sapiens) (P30968 whole entry, looked up): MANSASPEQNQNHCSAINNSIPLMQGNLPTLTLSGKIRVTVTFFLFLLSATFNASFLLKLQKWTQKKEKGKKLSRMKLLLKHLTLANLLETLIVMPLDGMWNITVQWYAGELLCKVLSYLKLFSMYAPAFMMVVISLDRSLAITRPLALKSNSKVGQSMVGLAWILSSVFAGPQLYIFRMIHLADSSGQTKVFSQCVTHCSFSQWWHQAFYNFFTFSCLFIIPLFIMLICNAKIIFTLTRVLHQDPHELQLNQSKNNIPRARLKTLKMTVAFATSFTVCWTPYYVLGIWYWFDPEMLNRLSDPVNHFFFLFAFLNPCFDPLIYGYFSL
Sequence of Muscarinic acetylcholine receptor M1 (Homo sapiens) (P11229 whole entry, looked up): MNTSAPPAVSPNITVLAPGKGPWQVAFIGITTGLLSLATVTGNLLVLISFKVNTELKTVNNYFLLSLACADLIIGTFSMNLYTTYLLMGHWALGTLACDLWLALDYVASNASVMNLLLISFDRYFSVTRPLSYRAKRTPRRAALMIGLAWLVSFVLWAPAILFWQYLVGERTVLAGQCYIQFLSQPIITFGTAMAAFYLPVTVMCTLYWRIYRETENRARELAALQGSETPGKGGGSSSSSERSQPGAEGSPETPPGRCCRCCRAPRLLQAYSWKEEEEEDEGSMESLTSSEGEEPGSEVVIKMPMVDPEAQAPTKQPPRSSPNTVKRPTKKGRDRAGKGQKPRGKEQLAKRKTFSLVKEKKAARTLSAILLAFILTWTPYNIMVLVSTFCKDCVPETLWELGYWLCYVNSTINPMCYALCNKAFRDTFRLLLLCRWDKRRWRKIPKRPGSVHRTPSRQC

C=C(CC)C(=O)c1ccc(OCC(=O)O)c(Cl)c1Cl
inactive: [1] | [2] | [3] | [4] | [5] | [6] | [7] | [8] | [9] | [10] | [11]

CC(=O)OCC(=O)[C@@]1(O)CC[C@H]2[C@@H]3CCC4=CC(=O)C=C[C@]4(C)[C@H]3[C@@H](O)C[C@@]21C
inactive: [12] | [2] | [3] | [6] | [7] | [8] | [13] | [14] | [9] | [11] | [15]

O=CC1CC=CCC1 (stereo not given)
not listed: [2] | [10]
inactive: all other assays above

CCCCOC(=O)C(=O)OCCCC
not listed: [1] | [17]
inactive: all other assays above

CCOC(=O)c1ccc(N)cc1
not listed: [12] | [15] | [17] | [18] | [19] | [20]
inactive: all other assays above

CCCN1CCCC[C@H]1C(=O)Nc1c(C)cccc1C
not listed: [2] | [8] | [10]
inactive: all other assays above

O=C(CCS)OCC(COC(=O)CCS)(COC(=O)CCS)COC(=O)CCS
not listed: [3] | [10] | [15]
inactive: all other assays above

O=C1OC(CN2CCOCC2)CN1/N=C/c1ccc([N+](=O)[O-])o1 (stereo not given)
not listed: [3] | [18] | [19]
inactive: all other assays above

CC(=O)c1cc(C)oc1C
not listed: [3] | [6]
inactive: all other assays above

NS(=O)(=O)c1ccc(NC(=O)CCC(=O)O)cc1
not listed: [12] | [20]
inactive: all other assays above

CC(C)C(=O)c1ccccc1
not listed: [2] | [10]
inactive: all other assays above

CCCC(=O)OCC(COC(=O)CCC)OC(=O)CCC
not listed: [2] | [20]
inactive: all other assays above
